Assay outcomes (PubChem)
Most compounds without a hit are left out; they make up all but 3.2% or so of the library.
SKN-1 block: inhibitors of C. elegans SKN-1; inhibition, % at 21.8 µM; AID 624304; C. elegans VP596 Pgst-4::GFP/RFP ratio, acrylamide-induced, 24 h; 0.49% of 360,000 active;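 active = interference check ratio from 0.5 to 1.5 plus GFP to RFP signal ratio inhibition reaching or exceeding a fixed threshold, cut at about 30% in these data, passing the limit was not always enough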
MEKK2 mut-MEK5: signal of MEK5 binding to mutant human MEKK2 PB1 domain; bead flow cytometry, Alexa488-MEK5 binding to MEKK2 mutant; percent response, % at 10 µM; 0.35% of 290,000 active; AID 1530; in the data active = percent response above about 24%, passing the limit was not always enough
MEKK3 PB1 HTS: modulators (inhibitors or enhancers) of MEK5 binding to human MEKK3 PB1 domain | Q99759 | bead-based flow cytometry, Alexa488-MEK5 binding to MEKK3; actives lie on both sides; 0 = blocked by unlabeled MEK5, 100 = vehicle | binding response (% of control), % at 10 µM | 1.4% of 290,000 active;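 active = binding response more than 3 SD above or below the average of its plate-row segment, actives on both sides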;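 also: Alexa488 bead fluorescence after subtracting the streptavidin-only scavenger bead signal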
NRP1-CendR mod: modulators of CendR peptide binding to human neuropilin-1; O14786; FAM-RPARPAR peptide binding to NRP-1, fluorescence polarization; inhibition, % at 25 µM; 0.85% of 360,000 active; AID 602438;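 active = inhibition or corrected inhibition above about 18%, plus a signal ratio from 0.5 to 1.5, limit read from the data, passing the limit was not always enough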
MEKK2wt PB1 HTS: raises or lowers MEK5 binding to wildtype human MEKK2 PB1 domain; binding response (% of control), % at 10 µM; bead flow cytometry, Alexa488-MEK5 binding to MEKK2 WT; actives lie on both sides; 1.1% of 290,000 active; AID 1531; Q9Y2U5; in the data active = binding response below about 67% or above about 130%
* marks the source's active call; other numbers are inactive results; . = not tested or not shown; ! = repeats disagree; [ ] = dose if it differs, or a comment.

SMILES	SKN-1 block	MEKK2 mut-MEK5	MEKK3 PB1 HTS	NRP1-CendR mod	MEKK2wt PB1 HTS
Cn1c(SCC(=O)NNC(=O)c2ccc(Br)cc2)nnc1-c1cccnc1	3	7	110	-4	109
O=C(NC(c1ccc(Cl)cc1)c1ccsc1)C1CCN(Cc2ccc(Oc3ccccc3)cc2)CC1 (stereo not drawn)	7	.	.	1	.
Cc1nc(Nc2ccc(S(N)(=O)=O)cc2)oc1C	-19	-1	97	26*	98
Cc1ccc(C(=O)NCCOc2cccc(C)c2)cc1	9	0	107	11	102
COc1ccc(-c2nc(-c3ccccn3)no2)cc1	12	-7	102	8	96
O=C(Nc1nc(-c2ccc(Cl)s2)cs1)c1ccco1	85*	-7	97	-7	92
CCN(CC)C(=O)c1[nH]cnc1C(=O)Nc1cccc(C)c1	18	.	.	27*	.
CCc1nc(NC(=O)c2sc(C)nc2C)sc1C(=O)OC	-6	13	108	-1	109
O=[N+]([O-])c1ccc(N/N=C/c2sc(N3CCOCC3)nc2-c2ccccc2)c(S(=O)(=O)Nc2ccccc2Cl)c1	-5	63*	91	-193	.
COc1ccccc1-c1noc(Cn2cc(S(=O)(=O)N3CCCC3)ccc2=O)n1	-1	.	.	18*	.
Nc1ccccc1Nc1cc(-c2ccccc2)nn1-c1ccccc1	15	3	112	3	107
Cc1cc(C(F)(F)F)n2ncc(-c3ccc(F)cc3)c2n1	40*	6	107	-4	106
COc1cc(O)cc2cc3c(c(O)c12)C(=O)CC(C)(O)O3 (stereo not drawn)	-13	5	107	38*	108
O=C(CCn1c(=O)c2cccn2c2cccnc21)NCc1cccc(Cl)c1	11	-3	95	27*	92
CC1=C(C(=O)NCc2ccc(Cl)cc2)C2(CCC(C)CC2)OC1=O (stereo not drawn)	7	-1	108	37*	98
CCN(CC)S(=O)(=O)c1ccc(NC(=S)NC(=O)CC(C)C)cc1	-8	-3	105	-7	100
CCn1nc([N+](=O)[O-])c(C(C#N)c2nc3ccccc3n2C)c(Cl)c1=O (stereo not drawn)	11	-1	100	15	104
Cc1ccc(/C=N/NC(=S)NC2CCS(=O)(=O)C2)cc1 (stereo not drawn)	13	.	.	3	.
CN1CCN(C(=O)c2ccc(OCCOc3ccccc3)cc2)CC1	8	8	99	-12	103
CCOC(=O)[C@]12CCC=C1N(Cc1ccco1)C(=O)[C@H](CC(=O)NCCC(C)C)C2	16	.	.	-11	.
O=C(NCCN1CCN(C(=O)c2cccc(OC(F)F)c2)CC1)c1cccc(OC(F)F)c1	4	.	.	22*	.
COc1ccc(CCNC(=O)Nc2nc(CN)cs2)cc1OC	-3	.	.	14	.
Clc1ccccc1OCc1nc(-c2ccc(Br)o2)no1	3	6	105	-3	108
Cc1ccc(C)c(-n2c(SCC(=O)NC(C(=O)O)C(C)C)nnc2-c2cccc(Cl)c2)c1 (stereo not drawn)	4	-6	108	26*	95
CCOc1ccc(CCN2C(=O)C(=O)N([C@@H](Cc3ccccc3)CN3CCC[C@H]3CN3C(=O)C(=O)NC[C@@H]3Cc3ccccc3)C[C@@H]2CC(C)C)cc1	10	.	.	-1	.
SMILES	SKN-1 block	MEKK2 mut-MEK5	MEKK3 PB1 HTS	NRP1-CendR mod	MEKK2wt PB1 HTS
Cc1ccc(NC(=O)c2ccccc2)cc1	29	-7	100	10	95
CCCCCCC(=O)N=Nc1c(O)[nH]c2ccc([N+](=O)[O-])cc12	-6	-1	99	13	98
Cc1ccccc1C(=O)Nc1ccc(C(=O)N/N=C/c2ccc(O)cc2)cc1	-1	-22	92	4	59*[inhibitor]
c1ccc(Cc2nnc3n2CCCCC3)cc1	-3	.	.	14	.
CCCCN1C(C)=CC(=C2C(=O)c3ccccc3C2=O)C=C1C	38*	0	105	15	100
COc1ccc(NCC(=O)Nc2cccc(C(F)(F)F)c2)cc1S(=O)(=O)N1CCOCC1	17	.	.	-1	.
Cc1onc(-c2ccccc2)c1-c1ccc(S(N)(=O)=O)cc1	0	-6	88	-13	53*!
Cc1nn(-c2ccccc2)c(C)c1C(=O)OCC(=O)Nc1ccccc1	10	.	.	26*	.
